PubChem BioAssay
Unmarked numbers belong to inactive results. The list shows a part of the results. The source made the active and inactive calls.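 Rule for the calls, unless noted: active = mean inhibition above 46.68%, the untreated control wells mean plus 3 SD; inactive = the rest.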

Tests used:
[1] = target: Nuclear receptor coactivator 1 (Homo sapiens) (UniProt Q15788); assay: NCOA1 GAL4-fusion reporter inhibition – cell-based, luminescence, quadruplicate, confirmation (AID 588820); details: HEK293 GAL4-SRC1 luciferase reporter, at 3.6 µM, stronger effect = higher value;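 note: 0% = DMSO wells and 100% = gossypol 36 µM treated wells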
[2] = repression of VP16-driven luciferase reporter – cell-based, luminescence, high throughput, counter-screen for SRC1 inhibitor project (AID 588824; in the data active = inhibition above about 25%); details: cell-based VP16 transactivation luciferase luminescence; at 3.6 µM; stronger effect = higher value
[3] = StAR promoter reporter inhibitors, counter-screen for LRH-1 inverse agonist project, cell-based, luminescence, high throughput (AID 651611; in the data active = inhibition above about 28%); details: StAR promoter luciferase reporter counterscreen, at 3.6 µM, stronger effect = higher value
[4] = target: Nuclear receptor subfamily 5 group A member 2 (Homo sapiens) (UniProt O00482); assay: NR5A2 activity suppression in reporter cells – cell-based, luminescence, confirmation (AID 651613; in the data active = inhibition above about 42%;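 note: HEK293T cells co-transfected with LRH-1 and StAR promoter luciferase reporter; 0% = vehicle wells and 100% = parental cells lacking receptor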); details: cell-based LRH-1 luciferase reporter, inverse agonism; at 3.6 µM; stronger effect = higher value
[5] = target: Steroidogenic factor 1 (Homo sapiens) (UniProt Q13285); assay: inverse agonism at SF1 nuclear receptor – cell-based, luminescence, high throughput, counter-screen for LRH-1 inverse agonist project (AID 651614; in the data active = inhibition above about 44%;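 note: cells cotransfected with StAR promoter reporter and SF1 expression vector; 0% = vehicle on cells with receptor and 100% = vehicle on cells lacking receptor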); details: cell-based SF1 luciferase reporter, at 3.6 µM, stronger effect = higher value
[6] = compounds suppressing VP16-driven luciferase signal – cell-based, luminescence, high throughput, counter-screen for LRH-1 inverse agonist project (AID 651615; in the data active = inhibition above about 33%); details: Gal4-VP16 luciferase reporter cells, at 3.6 µM, stronger effect = higher value
[7] = tested on: transactivating tegument protein VP16 (Human herpesvirus 1); assay: compounds suppressing VP16-driven luciferase signal – cell-based, luminescence, single concentration, counter-screen for SRC2 inhibitor project (AID 652007; in the data active = inhibition above about 36%); details: cell-based VP16 transactivation luciferase reporter, at 8.9 µM, stronger effect = higher value
[8] = target: Nuclear receptor coactivator 2 (Homo sapiens) (UniProt Q15596); assay: inhibition of GAL4-SRC2 driven luciferase expression – cell-based, luminescence, HEK293, triplicate, confirmation (AID 652008;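 active = mean inhibition above 46.5%, the solvent-only control mean plus 3 SD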;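 note: 0% = DMSO-treated cells and 100% = Gossypol at 36 µM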); details: HEK293 GAL4-SRC2 luciferase reporter, at 8.9 µM, stronger effect = higher value
[9] = reduced OD of V66 E. coli with T4 gene 2 phage – absorbance, RecBCD inhibitor project, confirmation (AID 651982;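 active = mean inhibition over triplicates exceeding the hit threshold derived in the original primary screen, cut at about 11% in these data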); details: E. coli V66 + T4 2- phage, growth OD; at 11.9 µM; stronger effect = higher value
[10] = bacterial growth inhibition – absorbance, high throughput, counter-screen for RecBCD inhibitor project (AID 651983; in the data active = inhibition above about 20%;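 note: E. coli strain V66 grown with compound alone and no phage infection; 0% = bacteria with DMSO vehicle only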); details: E. coli viability, absorbance (OD) growth; at 11.9 µM; stronger effect = higher value
[11] = reduced optical density, T4-challenged addAB+ bacteria – absorbance, E. coli V3065, T4 phage, counter-screen for RecBCD inhibitor project, confirmation (AID 651984;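 active = mean inhibition above the solvent-only control wells' mean plus 3 SD, cut at about 22% in these data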;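 note: higher means less bacterial growth from phage killing when AddAB is blocked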); details: E. coli expressing H. pylori AddAB + T4 phage, OD growth; at 11.9 µM; stronger effect = higher value; gene 2 mutant T4, recBCD-deleted host

Nuclear receptor subfamily 5 group A member 2 (Homo sapiens), sequence (O00482 whole entry, looked up): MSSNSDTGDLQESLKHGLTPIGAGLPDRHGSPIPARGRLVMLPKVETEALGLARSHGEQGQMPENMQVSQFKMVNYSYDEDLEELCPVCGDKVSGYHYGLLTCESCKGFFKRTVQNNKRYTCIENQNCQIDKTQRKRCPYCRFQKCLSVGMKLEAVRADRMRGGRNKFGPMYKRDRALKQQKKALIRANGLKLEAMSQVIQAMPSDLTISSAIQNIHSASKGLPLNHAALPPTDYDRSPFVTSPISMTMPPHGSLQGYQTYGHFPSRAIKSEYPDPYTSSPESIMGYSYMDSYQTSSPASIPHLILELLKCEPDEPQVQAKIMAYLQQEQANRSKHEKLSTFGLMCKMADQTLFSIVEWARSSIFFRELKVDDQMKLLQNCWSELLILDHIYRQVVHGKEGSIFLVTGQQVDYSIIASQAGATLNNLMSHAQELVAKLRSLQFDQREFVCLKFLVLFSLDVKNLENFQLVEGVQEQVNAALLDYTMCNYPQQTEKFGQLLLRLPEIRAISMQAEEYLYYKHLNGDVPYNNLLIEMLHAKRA
Steroidogenic factor 1 (Homo sapiens), sequence (Q13285 whole entry, looked up, the tested form may be a part): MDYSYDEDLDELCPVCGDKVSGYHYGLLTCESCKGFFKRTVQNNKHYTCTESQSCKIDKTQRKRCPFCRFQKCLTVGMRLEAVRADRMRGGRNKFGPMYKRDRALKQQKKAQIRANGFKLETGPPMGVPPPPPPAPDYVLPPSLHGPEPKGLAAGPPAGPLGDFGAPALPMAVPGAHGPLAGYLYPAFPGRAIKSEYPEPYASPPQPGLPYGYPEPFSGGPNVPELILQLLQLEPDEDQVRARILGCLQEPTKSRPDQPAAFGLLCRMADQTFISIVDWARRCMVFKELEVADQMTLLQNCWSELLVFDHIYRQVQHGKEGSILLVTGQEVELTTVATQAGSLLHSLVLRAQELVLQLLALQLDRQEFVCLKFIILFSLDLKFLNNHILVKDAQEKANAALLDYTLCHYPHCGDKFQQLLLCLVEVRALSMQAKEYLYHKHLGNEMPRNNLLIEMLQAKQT
Nuclear receptor coactivator 2 (Homo sapiens), sequence (Q15596 whole entry, looked up, the tested form may be a part): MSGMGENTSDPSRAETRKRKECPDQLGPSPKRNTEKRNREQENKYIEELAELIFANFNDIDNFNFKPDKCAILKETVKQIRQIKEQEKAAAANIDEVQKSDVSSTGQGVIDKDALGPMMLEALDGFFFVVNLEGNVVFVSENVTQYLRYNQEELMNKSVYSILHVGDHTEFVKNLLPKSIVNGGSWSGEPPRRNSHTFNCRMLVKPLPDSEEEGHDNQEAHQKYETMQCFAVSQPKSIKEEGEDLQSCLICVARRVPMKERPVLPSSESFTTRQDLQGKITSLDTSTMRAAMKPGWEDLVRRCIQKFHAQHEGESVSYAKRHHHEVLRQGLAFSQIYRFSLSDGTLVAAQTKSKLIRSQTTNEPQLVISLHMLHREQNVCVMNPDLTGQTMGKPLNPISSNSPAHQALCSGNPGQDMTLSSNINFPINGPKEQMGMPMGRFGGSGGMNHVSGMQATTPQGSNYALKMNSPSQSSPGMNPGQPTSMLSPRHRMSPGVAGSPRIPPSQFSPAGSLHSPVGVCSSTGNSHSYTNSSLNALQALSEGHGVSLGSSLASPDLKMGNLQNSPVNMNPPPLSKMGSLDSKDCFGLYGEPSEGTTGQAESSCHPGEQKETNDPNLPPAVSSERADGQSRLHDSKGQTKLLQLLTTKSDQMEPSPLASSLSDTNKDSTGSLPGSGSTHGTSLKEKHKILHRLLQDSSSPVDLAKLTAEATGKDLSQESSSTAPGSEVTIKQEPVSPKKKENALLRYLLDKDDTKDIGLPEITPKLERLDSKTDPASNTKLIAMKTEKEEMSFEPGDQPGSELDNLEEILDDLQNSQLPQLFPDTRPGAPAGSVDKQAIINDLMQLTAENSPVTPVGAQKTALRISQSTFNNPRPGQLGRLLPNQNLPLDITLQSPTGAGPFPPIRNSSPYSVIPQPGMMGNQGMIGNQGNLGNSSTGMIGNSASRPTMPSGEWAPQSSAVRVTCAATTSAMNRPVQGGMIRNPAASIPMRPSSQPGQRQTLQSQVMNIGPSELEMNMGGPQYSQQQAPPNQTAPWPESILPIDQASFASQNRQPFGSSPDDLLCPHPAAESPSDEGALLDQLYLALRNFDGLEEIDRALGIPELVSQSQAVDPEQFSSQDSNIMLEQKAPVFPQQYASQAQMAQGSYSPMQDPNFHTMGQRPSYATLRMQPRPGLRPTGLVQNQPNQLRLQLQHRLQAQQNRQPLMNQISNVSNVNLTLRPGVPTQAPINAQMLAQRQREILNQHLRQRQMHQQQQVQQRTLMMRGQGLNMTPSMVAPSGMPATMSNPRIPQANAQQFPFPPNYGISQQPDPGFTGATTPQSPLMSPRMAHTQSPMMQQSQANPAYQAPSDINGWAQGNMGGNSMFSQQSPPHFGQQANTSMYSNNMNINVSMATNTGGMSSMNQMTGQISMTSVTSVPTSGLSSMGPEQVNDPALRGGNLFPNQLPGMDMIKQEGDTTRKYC
Nuclear receptor coactivator 1 (Homo sapiens), sequence (Q15788 whole entry, looked up, the tested form may be a part): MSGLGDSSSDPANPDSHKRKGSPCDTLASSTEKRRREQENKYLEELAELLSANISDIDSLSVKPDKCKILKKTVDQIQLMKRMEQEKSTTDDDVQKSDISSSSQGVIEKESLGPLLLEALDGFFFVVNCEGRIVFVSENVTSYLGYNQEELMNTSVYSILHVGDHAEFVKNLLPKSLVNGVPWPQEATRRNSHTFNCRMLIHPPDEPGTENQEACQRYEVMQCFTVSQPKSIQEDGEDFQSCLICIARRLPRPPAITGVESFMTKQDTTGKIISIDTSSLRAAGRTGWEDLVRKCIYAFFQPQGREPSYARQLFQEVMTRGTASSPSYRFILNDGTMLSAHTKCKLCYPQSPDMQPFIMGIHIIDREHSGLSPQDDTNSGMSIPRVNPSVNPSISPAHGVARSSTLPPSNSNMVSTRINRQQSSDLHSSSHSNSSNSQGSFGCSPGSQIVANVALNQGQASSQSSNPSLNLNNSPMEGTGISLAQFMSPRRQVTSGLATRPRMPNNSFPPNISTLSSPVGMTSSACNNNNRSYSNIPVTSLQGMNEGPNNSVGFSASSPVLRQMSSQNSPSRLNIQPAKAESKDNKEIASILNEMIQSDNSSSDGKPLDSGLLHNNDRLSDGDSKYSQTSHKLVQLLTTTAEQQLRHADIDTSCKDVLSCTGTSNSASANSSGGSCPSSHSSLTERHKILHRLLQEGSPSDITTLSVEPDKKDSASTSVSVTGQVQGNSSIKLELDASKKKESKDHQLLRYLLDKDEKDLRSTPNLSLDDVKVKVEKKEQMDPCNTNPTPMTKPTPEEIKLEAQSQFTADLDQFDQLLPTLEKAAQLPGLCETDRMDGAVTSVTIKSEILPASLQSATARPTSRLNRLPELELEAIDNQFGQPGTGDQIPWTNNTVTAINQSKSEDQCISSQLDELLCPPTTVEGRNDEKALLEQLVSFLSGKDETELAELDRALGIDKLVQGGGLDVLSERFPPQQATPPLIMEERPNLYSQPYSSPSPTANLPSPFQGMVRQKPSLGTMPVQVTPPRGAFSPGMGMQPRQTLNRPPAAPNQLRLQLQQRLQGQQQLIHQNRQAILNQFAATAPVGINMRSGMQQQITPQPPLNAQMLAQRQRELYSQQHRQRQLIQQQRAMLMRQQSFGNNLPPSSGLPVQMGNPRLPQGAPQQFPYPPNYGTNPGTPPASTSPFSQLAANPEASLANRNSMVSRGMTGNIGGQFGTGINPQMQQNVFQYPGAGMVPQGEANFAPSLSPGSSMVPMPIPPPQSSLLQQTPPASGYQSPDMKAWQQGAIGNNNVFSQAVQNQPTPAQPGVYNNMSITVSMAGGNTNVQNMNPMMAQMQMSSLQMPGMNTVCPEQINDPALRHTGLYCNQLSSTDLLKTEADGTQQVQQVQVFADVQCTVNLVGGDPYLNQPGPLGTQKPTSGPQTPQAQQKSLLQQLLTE

Row | SMILES | inhibition [1] | inhibition [2] | inhibition [3] | inhibition [4] | inhibition [5] | inhibition [6] | inhibition [7] | inhibition [8] | inhibition [9] | inhibition [10] | inhibition [11]
1 | Cc1ccc(C#CC[N+]2(CC#Cc3ccc(C)cc3)CCCCC2)cc1 | 32.6% | 36.3% (active) | 40.5% (active) | 74.2% (active) | 65.3% (active) | 67.5% (active) | – | – | – | – | –
2 | O=C(NCc1ccccc1)c1cccc(NC(=O)c2ccccc2)c1 | -0.73% | 39.8% (active) | 32.8% (active) | 52.4% (active) | 59.2% (active) | 62% (active) | – | – | – | – | –
3 | Fc1ccc(NC(=S)N2CCCN(c3ccc(C(F)(F)F)cn3)CC2)c(F)c1 | -32.2% | 36.5% (active) | 26.6% | 57.6% (active) | 57.8% (active) | 51.6% (active) | – | – | – | – | –
4 | CCN(CC(=O)Nc1ccc(NC(C)=O)cc1)C(=O)C1(c2ccc(Cl)cc2)CCC1 | 16.1% | 9.61% | -2.92% | 40.1% | 27.4% | 11.8% | – | – | – | – | –
5 | COc1ccc(C(=O)NCCN(C)C)c2nc3ccccc3cc12 | 20.7% | 39.4% (active) | 63.9% (active) | 77.7% (active) | 60% (active) | 65.3% (active) | – | – | – | – | –
6 | COc1ccc(NS(=O)(=O)c2ccc(-c3cnc(C4CC4)o3)cc2)cc1OC | -15.9% | 37.2% (active) | 53.2% (active) | 77.5% (active) | 78.8% (active) | 31.6% (active) | – | – | – | – | –
7 | COc1ccc(NC(=O)C2Cc3c(-c4ccc5c(c4)OCO5)ccnc3O2)cc1OC (stereo unspecified) | 0.9% | 34% (active) | 27.9% (active) | 53.5% (active) | 61.1% (active) | 43.5% (active) | – | – | – | – | –
8 | O=C(CSc1nnc(Cn2nnc3ccccc32)o1)N(Cc1ccc(F)cc1)c1ccccc1 | -0.43% | 38.8% (active) | 24.2% | 63% (active) | 56.7% (active) | 56.9% (active) | – | – | – | – | –
9 | NC(=O)[C@H]1CC2(CC(c3cccc(NC(=O)COc4ccc(Cl)cc4)c3)=NO2)CN1C(=O)Cc1ccc([N+](=O)[O-])cc1 (stereo partly specified) | 8.04% | 39.5% (active) | 13.5% | 55.8% (active) | 50.3% (active) | 52.5% (active) | – | – | – | – | –
10 | CN(C)CCNc1ccc2ncn3c4ccc(O)cc4c(=O)c1c23 | 23.2% | 52.9% (active) | 49.3% (active) | 81.6% (active) | 80.5% (active) | 79.9% (active) | – | – | – | – | –
11 | CC(=O)Nc1ccccc1OCC(=O)c1cc(C)n(Cc2cccs2)c1C | -59.8% | 39.3% (active) | 28.7% (active) | 21.5% | 47.4% (active) | 39.6% (active) | – | – | – | – | –
12 | CN(C)c1ccc(Sc2ccc3nc(N)nc(N)c3c2)cc1 | 14.5% | 27.5% (active) | 60.9% (active) | 107% (active) | 61.6% (active) | 80.2% (active) | – | – | – | – | –
13 | CN(C)CCNc1ccc(CO)c2sc3ccc(O)cc3c(=O)c12 | 44.8% | 39.1% (active) | 77% (active) | 89.5% (active) | 75.7% (active) | 61.2% (active) | – | – | – | – | –
14 | Cc1sc2ncnc(NCC3COc4ccccc4O3)c2c1C (stereo unspecified) | -48.1% | 26.2% (active) | 18% | 62% (active) | 46.1% (active) | 57.4% (active) | – | – | – | – | –
15 | CN(Cc1ccccc1)C(=O)c1ccc(NC(=O)Cc2ccc(NC(=O)C3CCCN(C(=O)CCc4ccccc4)C3)cc2)cc1 (stereo unspecified) | -11.5% | 37.6% (active) | 29% (active) | 62.2% (active) | 64.3% (active) | 55.8% (active) | – | – | – | – | –
16 | CCN(CC)CCn1nc2c3c(cccc3c1=O)-c1ccccc1-2 | 28.6% | 54.7% (active) | 54.2% (active) | 84.5% (active) | 80.1% (active) | 79.5% (active) | – | – | – | – | –
17 | Cc1ccc2occ(/C=N/NC(=O)c3ccccc3O)c(=O)c2c1 | 5.51% | 13.2% | 14.5% | 3.45% | 2% | 25% | – | – | – | – | –
18 | CCN(CC)S(=O)(=O)c1cc(NC(=O)CNc2cccc(S(=O)(=O)N3CCCC3)c2)ccc1C | -4.32% | 32.8% (active) | 21.6% | 61.7% (active) | 54.9% (active) | 49.1% (active) | – | – | – | – | –
19 | Brc1ccc2c(c1)-c1ccccc1C1=NCCN12 | -49.1% | 40.9% (active) | 39% (active) | 104% (active) | 75.8% (active) | 71.6% (active) | – | – | – | – | –
20 | COc1ccc(CNC(=O)c2cccc3c(-c4cccnc4)coc23)cc1OC | -25.2% | 43.8% (active) | 48.5% (active) | 59.9% (active) | 66.4% (active) | 67.4% (active) | – | – | – | – | –
21 | NS(=O)(=O)c1ccc(N=Nc2c(O)[nH]c3ccc(Br)cc23)cc1 | 8.56% | 5.38% | 38.4% (active) | 23.4% | 30.4% | 8.51% | – | – | – | – | –

Row | SMILES | inhibition [1] | inhibition [2] | inhibition [3] | inhibition [4] | inhibition [5] | inhibition [6] | inhibition [7] | inhibition [8] | inhibition [9] | inhibition [10] | inhibition [11]
22 | Cc1nc2ccc(NC(=O)c3cc(S(=O)(=O)N(C)c4ccccc4)ccc3Cl)cc2s1 | -5.16% | 33.7% (active) | 30.4% (active) | 57.5% (active) | 59.5% (active) | 47.6% (active) | – | – | – | – | –
23 | Cc1ccc(/C=C2/CNC/C(=C/c3ccc(C)cc3)C2=O)cc1 | -19.2% | 43.8% (active) | 47% (active) | 79.3% (active) | 64.9% (active) | 80.2% (active) | – | – | – | – | –
24 | O=C(CSc1nnnn1C1CC2CCC1C2)Nc1ccnc2ccccc12 (stereo unspecified) | -14.4% | 44.7% (active) | 30% (active) | 61% (active) | 56.1% (active) | 59.1% (active) | – | – | – | – | –
25 | CCN(CC)C1=CC(=[N+]2CCCC2)CC(C)(C)C1 | -5.15% | 22.7% | 17.4% | 61.9% (active) | 57.5% (active) | 45.8% (active) | – | – | – | – | –
26 | Cc1ccc(Oc2ccc(OCC(=O)Nc3ccncc3)cc2)cc1 | -33.1% | 41.3% (active) | 35.7% (active) | 79.2% (active) | 70.5% (active) | 51% (active) | – | – | – | – | –
27 | COc1cccc2c1C(=O)c1c(O)c3c(c(O)c1C2=O)CC(O)(C(C)=O)CC3OC1CC(O)C(O)C(C)O1 (stereo unspecified) | -3.87% | 16.4% | 29.2% (active) | 50.7% (active) | 17.4% | 16.1% | – | – | – | – | –
28 | CN1CCN(c2ccc(CNS(=O)(=O)Cc3cccc(C(F)(F)F)c3)cc2)CC1 | -13.6% | 26.4% (active) | 15.4% | 69.8% (active) | 68.1% (active) | 40.1% (active) | – | – | – | – | –
29 | CC(C)C(=O)NC(c1ccc(Cl)cc1Cl)c1ccc2cccnc2c1O (stereo unspecified) | 6.86% | 16.8% | 48.2% (active) | 35.2% | 41.4% | 47.6% (active) | – | – | – | – | –
30 | CC(=O)Nc1ccc(Nc2c3ccccc3nc3ccccc23)cc1 | 22.8% | 39.4% (active) | 62.5% (active) | 106% (active) | 69.6% (active) | 72.8% (active) | – | – | – | – | –
31 | COc1cccc2c1C(=O)c1c(O)c3c(c(O)c1C2=O)C[C@@](O)(C(=O)CO)C[C@@H]3OC1CC(N)C(O)C(C)O1 (stereo partly specified) | -127% | 71.4% (active) | -14.6% | 87.5% (active) | 70.6% (active) | 82.6% (active) | – | – | – | – | –
32 | COc1cc2c(oc(=O)c3cc(C)cc(OC)c32)c2c(C3OC(C)C(O)C(C)(O)C3O)ccc(O)c12 (stereo unspecified) | -62.6% | 64.9% (active) | 50.6% (active) | 93.8% (active) | 75.5% (active) | 94% (active) | – | – | – | – | –
33 | Cc1ncc(CO)c(/C=N/Nc2ccc(C(F)(F)F)cn2)c1O | 11.6% | 18.7% | 71.1% (active) | 84% (active) | 70.5% (active) | 65.7% (active) | 8.88% | 38.8% | – | – | –
34 | COc1cccc(N2CCN(c3c(C#N)c(C(F)(F)F)nn3C)CC2)c1 | 48.8% (active) | 32.2% (active) | – | – | – | – | -6.45% | 41.6% | – | – | –
35 | COc1ccc(-c2noc(CCCCC(=O)N3CCN(c4cc(C)ccc4C)CC3)n2)cc1 | -26% | 32.4% (active) | – | – | – | – | 29.6% | 48.2% (active) | – | – | –
36 | O=C(Nc1ccc2c(c1)OCCO2)C(c1cc2ccccc2o1)N1CCN(c2ccc(F)cc2)CC1 (stereo unspecified) | 3.86% | -2.84% | – | – | – | – | -43.1% | 28.6% | – | – | –
37 | Cc1ccc(C(=O)C(C(=O)/C=C/c2ccccc2)=C2SCCCS2)cc1 | 44.4% | 34.3% (active) | 30.6% (active) | 54.2% (active) | 47.2% (active) | 44.5% (active) | 42.6% (active) | 56% (active) | – | – | –
38 | CC(C)(C)c1cc(/C=N/O)cc(C(C)(C)C)c1O | 33.6% | 26.5% (active) | – | – | – | – | -7.33% | 9.3% | – | – | –
39 | COc1ccc2c(=O)cc(-c3ccncc3)oc2c1OC | 43.9% | 19.3% | – | – | – | – | -15.8% | 41.5% | – | – | –
40 | COCCNC(=O)c1c[nH]c2ccc(S(=O)(=O)N3CCc4ccccc43)cc2c1=O | 43.8% | 29.5% (active) | – | – | – | – | 20.1% | 33.5% | – | – | –
41 | Cc1ccccc1Cn1c(C)nc2ccccc21 | -27.4% | 29.1% (active) | – | – | – | – | 20% | 27% | – | – | –
42 | NC(=S)NN=Cc1ccc(OC(=O)COc2cc(Cl)c(Cl)cc2Cl)cn1 | 23.4% | 18.9% | – | – | – | – | – | – | 1.21% | 5.2% | 23.4% (active)
